Assay results published in paper PMC4336329 (PLoS ONE, 2015).
The campaign covered roughly 310,000 compounds. About 14,000 (4.5%) showed an effect of 50% or more. The effect is printed as a negative number. The list comes from a sample in which strong results are over-represented; it also holds similar structures and randomly drawn compounds.

Biological target: human ether-à-go-go-related gene (hERG) potassium channel (human, UniProt Q12809)
Assay: primary screen, population patch clamp on CHO cells stably expressing hERG; higher = less effect of the substance
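Further: peak tail current of the secondary pulse compared with the same well before compound.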

Sequence of human ether-à-go-go-related gene (hERG) potassium channel (Q12809 whole entry, looked up): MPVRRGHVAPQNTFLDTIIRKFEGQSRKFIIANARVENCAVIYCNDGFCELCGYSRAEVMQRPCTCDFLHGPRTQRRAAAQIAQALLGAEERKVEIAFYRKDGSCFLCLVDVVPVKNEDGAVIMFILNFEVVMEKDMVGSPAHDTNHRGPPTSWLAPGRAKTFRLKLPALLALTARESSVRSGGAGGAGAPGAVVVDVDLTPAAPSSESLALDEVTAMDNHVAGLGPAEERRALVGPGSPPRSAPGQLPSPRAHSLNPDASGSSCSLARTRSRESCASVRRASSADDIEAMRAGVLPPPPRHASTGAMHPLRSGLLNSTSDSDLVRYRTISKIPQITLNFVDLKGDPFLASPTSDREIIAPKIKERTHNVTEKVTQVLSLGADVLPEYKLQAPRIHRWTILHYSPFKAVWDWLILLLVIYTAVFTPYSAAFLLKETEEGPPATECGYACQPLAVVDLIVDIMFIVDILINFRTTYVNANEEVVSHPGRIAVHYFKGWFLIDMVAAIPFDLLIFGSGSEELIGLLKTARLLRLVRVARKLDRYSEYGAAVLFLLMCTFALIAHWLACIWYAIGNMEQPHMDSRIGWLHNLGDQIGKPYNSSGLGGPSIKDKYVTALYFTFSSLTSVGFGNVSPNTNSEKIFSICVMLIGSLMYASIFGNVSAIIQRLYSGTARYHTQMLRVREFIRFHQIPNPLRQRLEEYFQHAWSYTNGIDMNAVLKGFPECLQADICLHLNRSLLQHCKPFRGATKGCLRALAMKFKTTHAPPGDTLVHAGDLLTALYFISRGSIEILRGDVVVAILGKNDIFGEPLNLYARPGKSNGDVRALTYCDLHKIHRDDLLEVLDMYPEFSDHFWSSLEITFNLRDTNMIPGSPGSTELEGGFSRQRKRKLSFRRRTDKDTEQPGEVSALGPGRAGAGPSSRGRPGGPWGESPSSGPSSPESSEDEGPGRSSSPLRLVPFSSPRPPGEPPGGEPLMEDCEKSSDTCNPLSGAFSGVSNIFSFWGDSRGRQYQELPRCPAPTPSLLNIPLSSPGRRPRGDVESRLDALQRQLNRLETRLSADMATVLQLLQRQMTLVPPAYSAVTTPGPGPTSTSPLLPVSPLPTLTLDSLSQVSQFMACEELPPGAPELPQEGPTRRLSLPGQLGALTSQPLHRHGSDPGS

SMILES	hERG current change (%, negative = inhibition) at 10uM
CCOc1ccccc1CN(CCc1ccc2c(c1)OCO2)Cc1ccccn1	-64.4%
COC(=O)N(NC(=O)C(O)(c1ccccc1)c1ccccc1)c1ccccc1	9.59%
COc1cc(CC(=O)N(C)CC(=O)Nc2cc(C)ccc2C)cc(OC)c1OC	11%
COc1ccc(CCNC(=O)c2ccccc2C(=O)NCCc2ccc(OC)cc2)cc1	-12%
CN(C)CCCN(C(=O)c1ccc(S(=O)(=O)N2CCCCCC2)cc1)c1nc2ccc(Br)cc2s1.Cl	-22%
COc1ccc(CNC(=O)N2CCN(c3ccc(F)cc3)CC2)cc1Cl	-26.1%
COc1cccc(N2CCN(Cc3nc(N)nc(N4CCCc5ccccc54)n3)CC2)c1	-45%
Cc1cccc(C)c1NC(=O)C(c1cccs1)N(Cc1ccco1)C(=O)Cn1nnc2ccccc21 (stereo not drawn)	14.4%
COc1ccc(C2=CC(c3c(C)nn(-c4ccccc4)c3Cl)n3nnnc3N2)cc1OC (stereo not drawn)	11.4%
COc1ccc(-n2c3c(cc(C(=O)N4CCC(C)CC4)c2=O)C(=O)CC(C)(C)C3)cc1	-2.69%
Cc1nnc(SCC(=O)Nc2nsc(-c3ccc(Cl)cc3)n2)s1	0.522%
O=c1oc2c3c4c(cc2c2c1CCC2)OCCN4CCC3	-0.13%
COC(=O)CCc1sc(NC2CCCCC2)nc1-c1ccc(OC)cc1	8.55%
COc1ccc(C(=O)N2CCN(c3ccc(C)cc3)CC2)cc1OC	-21.8%
Cc1cc(C)cc(NC(=O)N2CCCC2C(=O)Nc2ccc(-n3cnnn3)c(C)c2)c1 (stereo not drawn)	-12.3%
CC1CCc2nc(NC(=O)CN3CCN(c4ccccc4)CC3)sc2C1 (stereo not drawn)	-6.29%
Cn1cnc([N+](=O)[O-])c1NCc1ccccc1	10.3%
CC(=O)N1CCN(Cc2nc3cc(NC(=O)c4ccccc4C)ccc3n2C)CC1	10.2%
CC(C)(C)C(=O)N1CCN(CCN2C(=O)c3cccc4cccc(c34)C2=O)CC1	3.09%
CC(=O)NC(=C(Cl)Cl)S(=O)(=O)c1ccccc1	23.9%
Cc1noc2ncnc(Sc3ccc(Cl)cc3)c12	16.3%
C#CCOCCOCCOCCNc1nc(N2CCN(C(=O)[C@H](C(C)C)n3cc(CCO)nn3)CC2)nc(N2CCN(C(=O)[C@H](C(C)C)n3cc(CCO)nn3)CC2)n1	2.97%

SMILES	hERG current change (%, negative = inhibition) at 10uM
CCCOc1ccc(C(=O)N2CCN(Cc3ccc4c(c3)OCO4)CC2)cc1	-67.7%
CC(=O)Nc1ccc(Nc2cc(C)nc3ccccc23)cc1	-7.21%
COc1ccc(Cl)cc1NC(=O)CN(C)C(=O)c1ccc(COc2ccccc2)cc1	13.5%
O=C(CNC(=O)c1ccco1)OCc1cccc(Cl)c1	-7.25%
CC(C)C[C@H]1CN=C(Nc2ccccc2)N1CC1CCC1	-30.2%
CCCC(=O)N1CCN(c2nnc(-c3ccc(C)cc3)c3ccccc23)CC1	-81.1%
Cc1ccc(C2=Nc3ccccc3N=C(c3ccc([N+](=O)[O-])cc3)C2)c(O)c1	-3.53%
CCOC(=O)C1(C)/C(=N/Nc2cccc(Cl)c2)C(=O)C(=O)N1c1ccccc1 (stereo not drawn)	6.3%
O=C(Nc1ccc2c(c1)OCO2)Oc1ccccc1	-7.16%
CCN(CC)c1ccc(Nc2nc(N3CCOCC3)c3ccccc3n2)cc1	-71.8%
Cc1ccccc1N1CCN(C2CCCN(C(=O)c3snnc3C)C2)CC1 (stereo not drawn)	5.72%
COc1ccc(-n2c(Cc3cccn3C)nnc2SCC(=O)Nc2ccccc2OC)cc1	-38.5%
O=C(NC1CCN(Cc2nnnn2CCc2ccccc2)CC1)c1ccccc1F	-3.18%
COc1cc(OC)cc(C(=O)NC2CCN(Cc3nnnn3Cc3ccc(F)cc3)CC2)c1	-3.98%
COCCCn1c(=O)c2sccc2n2c(CCCC(=O)NCc3ccccc3OC)nnc12	-19.9%
Cc1noc(C)c1CSCC(=O)Nc1cc(C(F)(F)F)ccc1N1CCOCC1	-37.9%
CCCNC(=O)Cn1nc(C(F)(F)F)c2c1CCCC2	9.29%
Cc1c(NS(=O)(=O)c2ccc(Cl)c(C(=O)OCC(=O)NCc3ccco3)c2)c(=O)n(-c2ccccc2)n1C	-51.9%
CCN1CCN(C(=O)c2nn(C)c3c2CS(=O)(=O)c2ccccc2-3)CC1	12%
O=C(c1cccc(S(=O)(=O)N2CCOCC2)c1)N(Cc1nnc(-c2ccccc2Cl)o1)C1CC1	-24.9%
CCOc1ccc(/C=C/C(=O)CCC(=O)O)cc1	13.5%
CCN(Cc1ccccc1)CC(O)COc1ccccc1.Cl (stereo not drawn)	-25.7%

SMILES	hERG current change (%, negative = inhibition) at 10uM
O=C(CN1CCN(C(=O)c2cccc(S(=O)(=O)N3CCCC3)c2)CC1)Nc1ccc(F)cc1	-61.7%
CC(C)Cn1c(CN2C(=O)c3ccccc3C2=O)nc2ccccc2c1=O	16.7%
CCCN(Cc1nnc(-c2ccccc2Cl)o1)C(=O)c1ccc(C)c(S(=O)(=O)N2CCOCC2)c1	-55.8%
CC1CCCN(S(=O)(=O)c2csc(C(N)=O)c2)C1 (stereo not drawn)	15.2%
Cc1ccc(S(=O)(=O)N2CCOC23CCN(C(=O)c2cc(Cl)ccc2Cl)CC3)cc1	-47.6%
Cc1ccc(C)c(CN2CCC(CNC(=O)Nc3ccc(Cl)cc3)CC2)c1	-68.6%
NCCCC[C@H]1NC(=O)[C@H](CCC(=O)O)NC(=O)c2cc([N+](=O)[O-])cc(I)c2OCC[C@@H](C(N)=O)NC1=O	26.6%
Cc1sc2ncnc(N3CCC(C(=O)NNC(=O)COc4cccc(C(F)(F)F)c4)CC3)c2c1C	-40%
O=C(c1nc2ccccn2c1CNCCCn1ncc2ccccc21)N1CCCC1	-37.7%
Cc1cc2cc(CN(Cc3ccco3)C(=O)NCc3ccccc3)c(=O)[nH]c2cc1C	-6.54%
COc1ccc(C/C(N)=N/OC(=O)c2cccc([N+](=O)[O-])c2)cc1	-44.2%
O=C(Nc1nc(-c2cccs2)cs1)C1=COCCO1	-15.9%
Cc1ccc(OCCOc2ccc(Br)cc2)c([N+](=O)[O-])n1	-6.68%
Cc1cc(C)c(NC(=O)CSc2nnc(-c3ccncc3)n2Cc2ccco2)c(Cl)c1	-52.7%
O=C(NCCc1ccccc1)C1CCN(C(=O)c2ccc([N+](=O)[O-])cc2)CC1	-63.2%
CCOc1ccc(CN(C)C(=O)NNC(=O)c2ccc(C)cc2)cc1OC	16.8%
CCN1CCN(CCCCSc2ccccc2)CC1.O=C(O)C(=O)O	-28.3%
COc1cc(CN2CCN(CCCc3ccccc3)C(CCO)C2)cc(OC)c1O (stereo not drawn)	-61.5%
COc1ccc(-c2c[n+]3c(n2-c2ccccc2)CCCCC3)cc1.[Br-]	-18.6%
CCCCC1=C([O-])C2N=CC=CC2=[N+](c2ccccn2)C1=O (stereo not drawn)	0.715%
COc1ccc(/C=N/NC(=O)c2ccccc2)cc1CN1CCN(c2ccc(F)cc2)CC1	-74.5%
COc1ccc2[nH]cc(C(=O)CN3CCCCC3)c2c1	-8.72%

SMILES	hERG current change (%, negative = inhibition) at 10uM
CCOC(=O)c1cc2c(=O)n3ccccc3nc2n(C(C)C)c1=NC(=O)c1ccco1	-56.8%
Cn1ncc([N+](=O)[O-])c1C(=O)Nc1nc2ccccc2n1CCN1CCCCC1	-25.1%
Cc1ccc(C(=O)NCCc2cccs2)cc1	7.84%
Cc1ccc(S(=O)(=O)n2cnc3cc([N+](=O)[O-])ccc32)cc1C	-19.9%
O=C(NCC(=O)N(Cc1ccco1)C(C(=O)NC1CCCC1)c1ccncc1)c1cccs1 (stereo not drawn)	-0.29%
CC(Oc1ccc2c(-c3ccccc3)cc(=O)oc2c1)C(=O)NCCCn1ccnc1 (stereo not drawn)	-52.5%
Nn1c(SCC(=O)Nc2ccccc2F)nnc1-c1cccs1	-65.7%
Oc1ccc(-c2cccc(-c3ccc(O)cc3)c2)cc1	3.27%
CCOC(=O)CCCn1ncn2c(cc3occc32)c1=O	-0.3%
COc1ccc2oc(C(=O)NCc3ccco3)c(C)c2c1	8.36%
N#Cc1ccccc1Oc1ccc(S(=O)(=O)N2CCCCC2)cn1	-79.6%
Cc1onc(-c2ccccc2)c1C(=O)NCc1ccc(Cl)cc1	13.8%
CCc1cc(C(=O)Nc2cc(Cl)ccc2N2CCN(C)CC2)sc1C	3.43%
COc1cccc(N2CCN(C(=O)c3nc4nc(C)cc(C)n4n3)CC2)c1	7.28%
O=C(NCCc1ccccn1)c1cc(-c2ccccc2Cl)nc2ccccc12	-2.8%
O=C(NCCO)Nc1ccc2nsnc2c1	-5.93%
Cc1ccccc1N=C1SCCN1C(=O)CN1C(=O)NC2(CCCC2)C1=O	-21.7%
Cc1cc(=O)n(C2CCS(=O)(=O)C2)[nH]1 (stereo not drawn)	14.7%
Cc1ccc(N(C(=O)CNC(=O)c2ccco2)C(C(=O)NC2CCCC2)c2ccncc2)c(C)c1 (stereo not drawn)	14.6%
COc1ccc(/C=C(\NC(=O)c2ccc(C)cc2)C(=O)NCCCn2ccnc2)cc1OC	8.48%
COc1ccc(-c2cc(-c3ccc(F)cc3)nc(N3CCN(C)CC3)n2)cc1	-3.88%
